Here are results for 5 compounds from PubChem BioAssay (EPA / NIEHS).

Values joined by “and” are separate entries in the source; they are usually repeats but may differ in a detail not shown here. Equal values may be shown once. Some structures have more than one record in an assay (separate samples or runs), and their calls can disagree. Active and inactive are the calls of the source. The calls were made as follows: active = hit-call score of the fitted dose curve at least 0.9, where 1 is the maximum; inactive = score below 0.9.

Read-out in test [1]: Vascular endothelial growth factor receptor 2 (Homo sapiens) (UniProt P35968)
As to the kind of experiment: BSK_4H_VEGFRII: BioMAP Diversity Plus: 4H Assay for Vascular endothelial growth factor receptor 2 (VEGFR2) Biomarker Activity (AID 2283031). To be noted: primary human endothelial cells (HUVEC); actives raise or lower the signal. The method in brief: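 Primary human umbilical vein endothelial cells (4H system), 24 h exposure; cell-surface VEGFR2 measured by ELISA. Bidirectional fitting versus DMSO; cytotoxicity checked in parallel by SRB total-protein staining.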

Read-out in test [2]: Human Leukocyte Antigen - DR isotype (HLADR), HLA-DRA (gene 3122)
As to the kind of experiment: BSK_BE3C_HLADR: BioMAP Diversity Plus: BE3C Assay for Human Leukocyte Antigen - DR isotype (HLADR) Biomarker Activity (AID 2283032). To be noted: primary human bronchial epithelial cells; actives raise or lower the signal. The method in brief: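 ELISA read-out of HLA-DR on human lung bronchial epithelial primary cells, measured 24 h post-dosing. Both increases and decreases were scored relative to DMSO vehicle.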

Read-out in test [3]: Vascular cell adhesion molecule 1 (VCAM1), VCAM1 (gene 7412)
The test can be described thus: BSK_4H_VCAM1: BioMAP Diversity Plus: 4H Assay for Vascular cell adhesion molecule 1 (VCAM1) Biomarker Activity (AID 2283033).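 As to outcome: cell-surface VCAM-1 protein measured by ELISA.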 To be noted: primary human endothelial cells (HUVEC); actives raise or lower the signal. In a few lines: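 ELISA read-out of VCAM-1 on human umbilical vein endothelium 24 hours after chemical dosing; gain or loss of signal was fitted relative to DMSO, with sulforhodamine B staining of parallel cultures flagging overt cytotoxicity.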

Read-out in test [4]: Interferon-gamma inducible Protein 10 (IP10), CXCL10 (gene 3627)
As to the kind of experiment: BSK_BE3C_IP10: BioMAP Diversity Plus: BE3C Assay for Interferon-gamma inducible Protein 10 (IP10) Biomarker Activity (AID 2283034). To be noted: primary human bronchial epithelial cells; actives raise or lower the signal. In a few lines: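 Chemical is dosed onto human lung bronchial epithelial primary cells, cultures are incubated 24 h, and IP-10 is then quantified by ELISA. Gain or loss of signal is fitted in both directions relative to DMSO.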

Read-out in test [5]: Monokine induced gamma interferon (MIG), CXCL9 (gene 4283)
As to the kind of experiment: BSK_BE3C_MIG: BioMAP Diversity Plus: BE3C Assay for Monokine induced gamma interferon (MIG) Biomarker Activity (AID 2283035). To be noted: primary human bronchial epithelial cells; actives raise or lower the signal. The method in brief: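 MIG level was determined by ELISA after 24 h chemical treatment of primary human bronchial epithelial cells. Values were fitted bidirectionally with DMSO as the negative control and activity baseline.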

Read-out in test [6]: Transforming growth factor beta 1 (TGFb1), TGFB1 (gene 7040)
As to the kind of experiment: BSK_BE3C_TGFb1: BioMAP Diversity Plus: BE3C Assay for Transforming growth factor beta 1 (TGFb1) Biomarker Activity (AID 2283036;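 also: TGF-b1 protein level measured by ELISA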). The following applies: primary human bronchial epithelial cells; actives raise or lower the signal. In a few lines: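 Primary human lung bronchial epithelial cells; compound exposure 24 h; TGF-b1 by ELISA; bidirectional fit, DMSO baseline. Parallel SRB total-protein staining for cytotoxicity.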

Read-out in test [7]: Plasminogen activator inhibitor-1 (PAI1), SERPINE1 (gene 5054)
The test can be described thus: BSK_BE3C_PAI1: BioMAP Diversity Plus: BE3C Assay for Plasminogen activator inhibitor-1 (PAI1) Biomarker Activity (AID 2283037). To be noted: primary human bronchial epithelial cells; actives raise or lower the signal. In a few lines:
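Primary human lung bronchial epithelial cells; chemical dosing; 24 h; PAI-1 measured by ELISA; bidirectional fit referenced to DMSO as negative control.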

Read-out in test [8]: urokinase plasminogen activator (uPA), PLAU (gene 5328)
The test can be described thus: BSK_BE3C_uPA: BioMAP Diversity Plus: BE3C Assay for urokinase plasminogen activator (uPA) Biomarker Activity (AID 2283038).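 Also: uPA protein level quantified by ELISA in cell cultures; uPA read one day after compound addition.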 To be noted: primary human bronchial epithelial cells; actives raise or lower the signal. In a few lines: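 Primary human bronchial epithelial cells, uPA measured by ELISA 24 h after dosing. Bidirectional change relative to DMSO; cytotoxicity checked in parallel cultures by sulforhodamine B total-protein staining.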

Read-out in test [9]: Urokinase-type plasminogen activator receptor (uPAR), PLAUR (gene 5329)
The test can be described thus: BSK_BE3C_uPAR: BioMAP Diversity Plus: BE3C Assay for Urokinase-type plasminogen activator receptor (uPAR) Biomarker Activity (AID 2283039).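 As to outcome: uPAR protein level measured by ELISA on the cells; cells exposed to compound for one day before measurement.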 The following applies: primary human bronchial epithelial cells; actives raise or lower the signal. In a few lines: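 Human bronchial epithelial primary cells; chemical exposure 24 h; uPAR by ELISA; bidirectional fit vs DMSO control.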

Read-out in test [10]: Interleukin-6 (IL6), IL6 (gene 3569)
The test can be described thus: BSK_CASM3C_IL6: BioMAP Diversity Plus: CASM3C Assay for Interleukin-6 (IL6) Biomarker Activity for (AID 2283040). To be noted: primary human coronary artery smooth muscle cells; actives raise or lower the signal.

Read-out in test [11]: Tissue plasminogen activator (tPA), PLAT (gene 5327)
The test can be described thus: BSK_BE3C_tPA: BioMAP Diversity Plus: BE3C Assay for Tissue plasminogen activator (tPA) Biomarker Activity (AID 2283041).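 Also: tPA level quantified by ELISA one day after compound addition.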 The following applies: primary human bronchial epithelial cells; actives raise or lower the signal. In a few lines:
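Primary human lung bronchial epithelial cultures receive test chemical; after 24 h, tPA is quantified by ELISA, and gain or loss of signal is fitted bidirectionally relative to DMSO baseline.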

Read-out in test [12]: Interleukin-8 (IL8), CXCL8 (gene 3576)
As to the kind of experiment: BSK_CASM3C_IL8: BioMAP Diversity Plus: CASM3C Assay for Interleukin-8 (IL8) Biomarker Activity (AID 2283042).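 Also: IL-8 protein level quantified by ELISA.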 The following applies: primary human coronary artery smooth muscle cells; actives raise or lower the signal.

Read-out in test [13]: Human Leukocyte Antigen - DR isotype (HLADR), HLA-DRA (gene 3122)
As to the kind of experiment: BSK_CASM3C_HLADR: BioMAP Diversity Plus: CASM3C Assay for Human Leukocyte Antigen - DR isotype (HLADR) Biomarker Activity (AID 2283043).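 Also: cell-surface HLA-DR protein level quantified by ELISA.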 The following applies: primary human coronary artery smooth muscle cells; actives raise or lower the signal.

Read-out in test [14]: Macrophage colony-stimulating factor (MCSF), CSF1 (gene 1435)
As to the kind of experiment: BSK_CASM3C_MCSF: BioMAP Diversity Plus: CASM3C Assay for Macrophage colony-stimulating factor (MCSF) Biomarker Activity (AID 2283044).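 Also: M-CSF protein amount quantified by ELISA after 24 h exposure.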 The following applies: primary human coronary artery smooth muscle cells; actives raise or lower the signal.

Read-out in test [15]: Low-density lipoprotein receptor (LDLR), LDLR (gene 3949)
As to the kind of experiment: BSK_CASM3C_LDLR: BioMAP Diversity Plus: CASM3C Assay for Low-density lipoprotein receptor (LDLR) Biomarker Activity (AID 2283045).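 Also: LDLR protein level on the cell surface quantified by ELISA.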 To be noted: primary human coronary artery smooth muscle cells; actives raise or lower the signal.

Read-out in test [16]: Monocyte Chemoattractant Protein-1 (MCP1), CCL2 (gene 6347)
As to the kind of experiment: BSK_CASM3C_MCP1: BioMAP Diversity Plus: CASM3C Assay for Monocyte Chemoattractant Protein-1 (MCP1) Biomarker Activity (AID 2283046).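 Also: MCP-1 level quantified by ELISA 24 h after dosing.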 The following applies: primary human coronary artery smooth muscle cells; actives raise or lower the signal.

Test [17] is described as follows: BSK_CASM3C_Proliferation: Cell Proliferation Assessment in the BioMAP Diversity Plus: CASM3C Assay (AID 2283047).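 Also: sulforhodamine B total protein stain as relative cell number at 560 nm; sub-confluent cells exposed 48 h before staining; fitted both ways against DMSO so gain or loss of cell number.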 To be noted: primary human coronary artery smooth muscle cells.
Read-out in test [18]: Monokine induced gamma interferon (MIG), CXCL9 (gene 4283)
As to the kind of experiment: BSK_CASM3C_MIG: BioMAP Diversity Plus: CASM3C Assay for Monokine induced gamma interferon (MIG) Biomarker Activity (AID 2283048).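 Also: MIG protein level measured by ELISA.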 The following applies: primary human coronary artery smooth muscle cells; actives raise or lower the signal.

Read-out in test [19]: serum amyloid A (SAA), SAA1 (gene 6288)
As to the kind of experiment: BSK_CASM3C_SAA: BioMAP Diversity Plus: CASM3C Assay for serum amyloid A (SAA) Biomarker Activity (AID 2283049).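 Also: SAA protein level quantified by ELISA.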 To be noted: primary human coronary artery smooth muscle cells; actives raise or lower the signal.

Test [20] is described as follows: BSK_CASM3C_SRB: Viability Assessment in the BioMAP Diversity Plus: CASM3C Assay (AID 2283050).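 Also: total protein by SRB staining as cytotoxicity measure in parallel cultures.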 To be noted: primary human coronary artery smooth muscle cells.

What is called AC50 is the concentration at which the activity in the assay is half-maximal. Consider `O=C(O)COc1ccc(Cl)cc1Cl`, for which the result in test [1], in test [2], in [3], in test [4], in [5] and in [6] was inactive. For the same compound, the outcome in test [7], in test [8], in test [10], in [11], in test [12] and in test [13] was inactive. For the same compound, the result in test [14], in [15], in [16], in test [17], in test [18] and in test [19] was inactive. Moreover, the result in [20] was inactive. Also, the AC50 in test [9] was 0.152 µM (active).

In the case of `O=[N+]([O-])c1c(Cl)c(Cl)c(Cl)c(Cl)c1Cl`, the result in test [1], in [2], in test [4], in test [5], in test [6] and in test [7] was inactive. Besides, the result in [8], in [9], in [10], in test [11], in test [12] and in test [13] was inactive. For the same compound, the outcome in test [14], in [15], in test [16], in test [17], in [18] and in test [19] was inactive. Besides, the outcome in test [20] was inactive. For the same compound, the AC50 in test [3] was 19.3 µM (active).

Turning to `O=C(O)C(F)(F)C(F)(F)C(F)(F)C(F)(F)C(F)(F)C(F)(F)C(F)(F)F`, the result in [1], in test [2], in [3], in test [4], in test [5] and in [6] was inactive. The result in test [7], in test [8], in test [9], in test [10], in test [11] and in test [12] was inactive. Further, the outcome in test [13], in [14], in test [15], in test [16], in test [17] and in test [18] was inactive. For the same compound, the outcome in test [19] and in test [20] was inactive. Besides, the AC50 in test [4] was 43.9 µM (active) [middle of 4 runs]; in test [17], 16.6 µM (active); in test [18], 36.6 µM (active).

Consider `ClC1C(Cl)C(Cl)C(Cl)C(Cl)C1Cl` (stereo not drawn), for which the outcome in test [1], in test [2], in [3], in test [4], in [5] and in test [6] was inactive. Further, the result in [7], in test [8], in test [9], in test [10], in test [11] and in test [12] was inactive. Further, the result in [13], in test [14], in test [15], in test [16], in test [17] and in test [18] was inactive. Further, the result in [19] and in [20] was inactive. The half-maximal activity concentration (AC50) in test [14] was 32.4 µM (active); in test [15] it was 27.8 µM (active); in test [17] it was 20 µM (active) and 29.6 µM (active); in test [19], 34.8 µM (active); in test [20] it was 35.2 µM (active).

Consider `CCOc1nc(NC)nc(NC(=O)NS(=O)(=O)c2ccccc2C(=O)OC)n1`, for which the result in test [1], in test [2], in test [3], in [4], in test [5] and in test [6] was inactive. For the same compound, the outcome in test [7], in test [8], in test [9], in test [10], in test [11] and in test [12] was inactive. Besides, the outcome in test [13], in test [14], in test [15], in [16], in test [17] and in test [18] was inactive. In addition, the result in test [19] and in test [20] was inactive.
